From PubChem
Most compounds without a hit are left out; they make up all but 3.6% or so of the library.
TSHR ag: TSH receptor (human) agonism; P16473; HEK293-CNG-TSHR cells (CNG channel as cAMP sensor), membrane potential dye, cAMP; Potency, µM (top dose mostly 57.1 µM), actives largely listed as activators; 73,000 tested, 0.48% active; active means well fitted activation curve with a large enough effect in the main read-out, with a control signal flat, not every such curve was filed as active; inconclusive means small, poorly fitted or top-dose-only effect, or a change in a side signal; inactive means no such curve, though single readings can be large or run the other way; reference of the percent scale not stated here;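 further: the control signal comes from parental cells without the receptor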
Target sequence (P16473 whole entry, looked up): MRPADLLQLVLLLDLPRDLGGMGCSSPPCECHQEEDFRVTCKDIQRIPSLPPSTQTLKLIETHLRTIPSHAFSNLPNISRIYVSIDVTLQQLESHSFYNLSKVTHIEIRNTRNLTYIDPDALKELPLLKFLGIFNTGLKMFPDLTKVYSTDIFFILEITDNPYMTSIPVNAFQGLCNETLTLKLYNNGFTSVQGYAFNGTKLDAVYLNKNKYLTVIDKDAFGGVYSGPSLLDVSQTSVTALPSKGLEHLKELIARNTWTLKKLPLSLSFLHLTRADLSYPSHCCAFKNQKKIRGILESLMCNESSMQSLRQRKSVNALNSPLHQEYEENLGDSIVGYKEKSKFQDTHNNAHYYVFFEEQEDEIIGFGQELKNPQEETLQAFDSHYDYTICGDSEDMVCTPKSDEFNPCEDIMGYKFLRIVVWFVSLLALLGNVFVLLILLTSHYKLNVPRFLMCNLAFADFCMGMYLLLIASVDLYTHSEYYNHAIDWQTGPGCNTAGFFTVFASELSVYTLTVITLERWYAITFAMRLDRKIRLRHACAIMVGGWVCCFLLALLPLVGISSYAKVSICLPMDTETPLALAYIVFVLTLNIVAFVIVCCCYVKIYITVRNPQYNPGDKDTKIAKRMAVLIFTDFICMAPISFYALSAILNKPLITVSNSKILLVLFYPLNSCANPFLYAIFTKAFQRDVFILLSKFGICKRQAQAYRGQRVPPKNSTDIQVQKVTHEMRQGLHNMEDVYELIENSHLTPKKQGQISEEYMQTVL
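cAMP rise detected as CNG-channel membrane depolarization by fluorescent dye (emission 590 nm), 30 min after compound, following 60 min dye loading containing 100 uM RO 20-1724 at room temperature. Cells: TSHR/CNG HEK 293, with parental CNG HEK 293 as control.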
HEK293 cAMP cs: parental HEK293 cAMP activation (counter-screen); parental HEK293 CNG cAMP sensor, membrane potential fluorescence; Potency, µM (highest dose often 57.1 µM), actives largely listed as activators; 73,000 tested, 2.5% active; AID 938; further: nearly all actives have a fitted effect of over 55% in size
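Counterscreen for endogenous-receptor signalling: CNG-channel HEK 293 cells report cAMP rise by membrane depolarization. After 60 min dye equilibration with 100 uM RO 20-1724, compounds incubated 30 min before bottom-read fluorescence at 590 nm.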
CRE Fsk mod: alters forskolin-stimulated CRE reporter signaling in CHO cells | Potency, µM (titrated, usually from 38.2 µM), hits mostly activators | 71,000 tested, 2.5% active | CHO CRE-bla reporter (cAMP response element driving beta-lactamase), forskolin EC10, beta-lactamase ratio; active means well fitted activation curve with a large enough effect in the signal ratio, with a control signal flat, not every such curve was filed as active; inconclusive means small, poorly fitted or top-dose-only effect, or effect the other way, or a change in a side signal; the % refers to the signal ratio
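Modulation of forskolin-driven signalling is measured in CHO cells carrying a CRE-controlled beta-lactamase reporter. Cells are stimulated with EC10 NKH 477 in the presence of titrated compound for 3 h at 37 °C, then loaded with CCF4 for 2 h at room temperature.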
ERK AVP inh: inhibitors of vasopressin-stimulated ERK signaling pathway. HEK293-V1b, vasopressin-stimulated pERK AlphaScreen. Potency, µM (top dose mostly 57.5 µM), usual class: inhibitors. 72,000 tested, 0.99% active; further: nearly all actives have a fitted effect of over 55% in size
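Overnight-seeded V1b-HEK293 cells in 1% FBS got compound, then vasopressin (25 nM final, 5 min, 37C), then lysis buffer. AlphaScreen detection of phospho-ERK; activity normalized to basal and full-stimulation controls.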
IkB sig inh: IkB pathway inhibition in ABC-DLBCL cells. ABC-DLBCL IkBa-CBG/CBR dual luciferase ratio, 4 h; response scale: scaled: untreated 0%, proteasome inhibitor 100%. Potency, µM (series often up to 57.1 µM). 110,000 tested, 0.04% active; active means well fitted curve in the direction sought with a large enough effect in the signal ratio, not every such curve was filed as active; inconclusive means small, poorly fitted or top-dose-only effect, or a change in a side signal; the % refers to the signal ratio;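 further: the direction sought is a rising ratio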
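Luminescence ratio of IκBα-fused green versus native red beetle luciferase in OCI-Ly3 cells, 4 h post-doxycycline with compound; red signal alone, scaled from basal (0%) to zero light (-100%), flagged nonspecific or cytotoxic effects.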
Each line names hits and unclear results; the compound was inactive in the other large screens. Unless noted, the call rests on the fitted dose curve; in most records, active means well fitted curve in the direction sought with a large enough effect; inconclusive means small, poorly fitted or top-dose-only effect, or another doubt; inactive means no such curve, though single readings can be large; an effect the other way counts as inactive or inconclusive.

COc1ccccc1S(=O)(=O)Cc1ccc(C(=O)N2CCN(c3ccccc3)CC2)o1	none
CC(=O)C(C)Oc1ccc2c3c(c(=O)oc2c1)CCCCC3 (stereo unspecified)	TSHR ag 25µM, CRE Fsk mod inconclusive
Cc1ccc(Cn2cccc(NC(=O)c3ccco3)c2=O)cc1	TSHR ag inconclusive, HEK293 cAMP cs 16µM
CC(Cc1ccccc1)C(=O)NCCc1c[nH]c2ccccc12 (stereo unspecified)	TSHR ag inconclusive, HEK293 cAMP cs 13µM, CRE Fsk mod inconclusive, ERK AVP inh inconclusive (no result: IkB sig inh)
COc1cccc(C(CC(=O)NCC2CCCO2)NS(=O)(=O)c2ccc(C)cc2)c1OC (stereo unspecified)	none
COc1cccc(C2CC(c3ccccc3C)n3nc(N)nc3N2)c1 (stereo unspecified)	none
CSC1=C(C#N)C(c2cccc(Br)c2)CC(=O)N1 (stereo unspecified)	CRE Fsk mod inconclusive, ERK AVP inh 20µM
Cc1nc2c(cnn2-c2ccc(Cl)cc2)c(=O)n1-c1ccc2c(c1)OCCO2	CRE Fsk mod inconclusive
CC(=O)COc1ccc2c3c(c(=O)oc2c1)CCCC3	CRE Fsk mod 16µM
COc1ccc(CNC(=O)C2CCCN(c3nc4ccccc4o3)C2)c(OC)c1 (stereo unspecified)	none (no result: TSHR ag)
O=S(=O)(c1ccccc1)N1CCC2(CCCN(c3ccccc3)C2)CC1	TSHR ag inconclusive, HEK293 cAMP cs 25µM
O=c1c(-c2ccc(Cl)cc2)nc2cnc(N3CCOCC3)nc2n1C[C@H]1CCCO1	CRE Fsk mod 0.79µM
O=C(CSc1nc2ccccc2c(=O)n1CCCO)NCc1ccccc1	none
CN1CCN(c2ncc3nc(-c4cccc(C#N)c4)c(=O)n(C[C@H]4CCCO4)c3n2)CC1	CRE Fsk mod 10µM
COc1ccc(CNc2ncnc3ccc(-c4ccoc4)cc23)c(OC)c1	TSHR ag inconclusive, HEK293 cAMP cs inconclusive, ERK AVP inh inconclusive
COc1ccc(-c2cc(-c3cc(F)ccc3O)[nH]n2)cc1OC	ERK AVP inh 32µM, IkB sig inh inconclusive
CN1CCN(S(=O)(=O)c2ccc(N)cc2)CC1	none (no result: ERK AVP inh)
CCN1c2ccccc2-c2nc3ccccc3n2C1c1cccnc1 (stereo unspecified)	TSHR ag inconclusive, HEK293 cAMP cs 32µM, CRE Fsk mod inconclusive
Cc1cc(=O)c2c(C)nn(-c3ccccc3)c2[nH]1	none (no result: CRE Fsk mod, ERK AVP inh, IkB sig inh)
CCNc1oc(-c2cccc3ccccc23)nc1C#N	CRE Fsk mod inconclusive (no result: TSHR ag)
CCCN(CCC)S(=O)(=O)c1cccc(C(=O)Nc2ccc3c(c2)OCO3)c1	TSHR ag inconclusive, HEK293 cAMP cs 16µM, IkB sig inh inconclusive
O=C(CN1CCc2ccccc2C1)N1CCN(S(=O)(=O)c2ccccc2)CC1	none
CCC(=O)N(c1ccc(F)cc1)C1C=CS(=O)(=O)C1 (stereo unspecified)	none
CCOC(=O)C1CCN(C(=O)CSc2n[nH]c(-c3ccccc3)n2)CC1	none (no result: TSHR ag, HEK293 cAMP cs, CRE Fsk mod, ERK AVP inh)
Cc1cccc(-c2nnc(SCc3nc4ccccc4[nH]3)n2Cc2ccco2)c1	TSHR ag inconclusive, HEK293 cAMP cs 13µM, CRE Fsk mod 2.5µM, IkB sig inh inconclusive
CC(C)OCCCn1c(-c2ccco2)nc2nc3ccccc3nc21	CRE Fsk mod 7.9µM
COc1nc(NCC(C)C)nc(Oc2ccc(=O)n(-c3ccccc3)n2)n1	CRE Fsk mod 13µM
COc1nnc(-c2ccc(N3CCCCC3)c(NC(=O)c3ccc(C)cc3)c2)c2ccccc12	none (no result: TSHR ag, HEK293 cAMP cs, CRE Fsk mod, ERK AVP inh)
CC1CCN(C(=O)COC(=O)c2cc3ccccc3cc2O)CC1	TSHR ag inconclusive, HEK293 cAMP cs 0.2µM, ERK AVP inh inconclusive, IkB sig inh inconclusive
O=C(CCCOc1ccccc1)N1CCN(c2ccccn2)CC1	TSHR ag inconclusive, HEK293 cAMP cs inconclusive, ERK AVP inh 25µM
COc1ccc(-c2nnc3c4ccccc4c(C)nn23)cc1S(=O)(=O)N1CCN(CCO)CC1	CRE Fsk mod 10µM, ERK AVP inh inconclusive (no result: TSHR ag)
O=C(Cc1cccs1)NCc1ccco1	none
Cc1cccc(-c2noc(CN(C(=O)c3ccc4c(c3)OCO4)C(C)C)n2)c1	TSHR ag inconclusive, HEK293 cAMP cs 32µM, IkB sig inh inconclusive
COc1ccc(-c2cc(-c3ccccc3O)[nH]n2)cc1OC	CRE Fsk mod inconclusive, ERK AVP inh inconclusive, IkB sig inh inconclusive
N#Cc1c2c(c(N3CCN(c4ccccn4)CC3)n3c1nc1ccccc13)CCC2	CRE Fsk mod inconclusive, ERK AVP inh inconclusive
Cc1cc(-c2cccnc2)c(C#N)c(SCC#N)n1	TSHR ag inconclusive, HEK293 cAMP cs inconclusive, CRE Fsk mod 13µM, ERK AVP inh inconclusive
O=C(C1CCN(S(=O)(=O)c2cccc3cccnc23)CC1)N1CC=C(c2ccccc2)CC1	TSHR ag inconclusive, HEK293 cAMP cs inconclusive, CRE Fsk mod inconclusive, ERK AVP inh 25µM, IkB sig inh inconclusive
O=C(c1ccccc1F)N1CCN(CC2CC3C=CC2C3)CC1 (stereo unspecified)	none
C[C@@H](NC(=O)c1coc(=O)c(Br)c1)c1ccccc1	none (no result: CRE Fsk mod, ERK AVP inh, IkB sig inh)
COc1ccc(C)cc1NC(=O)CCn1nc(C)cc1C	none (no result: TSHR ag, HEK293 cAMP cs, CRE Fsk mod, ERK AVP inh)
CCc1nc2c(cnn2-c2ccc(Cl)cc2)c(=O)n1-c1ccc2c(c1)OCCO2	TSHR ag inconclusive, HEK293 cAMP cs inconclusive, CRE Fsk mod inconclusive
O=S(=O)(c1ccc2c(c1)OCCO2)N(Cc1ccc(F)cc1)Cc1nnc(-c2cccs2)o1	TSHR ag inconclusive, HEK293 cAMP cs 2µM, CRE Fsk mod inconclusive
Cc1nc(NCCO)c2nc(-c3ccccc3)n(CCN(C)C)c2n1	CRE Fsk mod inconclusive (no result: IkB sig inh)
CC1CC(C)CN(C(=O)COC(=O)c2cc3ccccc3cc2O)C1 (stereo unspecified)	TSHR ag inconclusive, HEK293 cAMP cs 32µM, IkB sig inh inconclusive
Cc1c(/N=C/c2ccco2)n(Cc2ccccc2)c2ccccc12	TSHR ag inconclusive, HEK293 cAMP cs inconclusive, CRE Fsk mod inconclusive, ERK AVP inh 13µM
COc1cc(NC(=O)c2oc3c(c2C)-c2nn(Cc4cccc(Cl)c4)cc2CC3)cc(OC)c1	none (no result: TSHR ag, HEK293 cAMP cs, CRE Fsk mod, ERK AVP inh)
CCCn1c(=O)c(C)cn2nc(N)nc12	CRE Fsk mod 13µM
CCCCc1ccc(-c2nc(N)n[nH]2)cc1	TSHR ag inconclusive, HEK293 cAMP cs inconclusive
c1coc(Cn2c(SCc3nc4ccccc4[nH]3)nnc2-c2cccs2)c1	none
O=C(O)CCN1/C(=C/C=Nc2ccccc2)Oc2ccccc21	none
c1cncc(C2Nc3ccccc3-c3nc4ccccc4n32)c1 (stereo unspecified)	CRE Fsk mod inconclusive
COc1ccccc1-c1cc(C2CC2)nc(N)c1C#N	TSHR ag inconclusive, HEK293 cAMP cs inconclusive, CRE Fsk mod 10µM
